Assay outcomes: PubChem BioAssay, National Center for Advancing Translational Sciences (NCATS)
A selection: hits, their analogues and other compounds. The true share with any hit is near 9.2%.
ELG1 repair inh = qHTS screen for small molecules that inhibit ELG1-dependent DNA repair in human embryonic kidney (HEK293T) cells expressing luciferase-tagged ELG1; AID 504467, 2011; Potency, µM (titrated, usually from 46.1 µM), inactives show at the top dose activity change, negative = inhibition, hits mostly inhibitors; 330,000 tested, 2.3% active; HEK293T ELG1-luciferase reporter, luminescence, 16 h; DNA damage induced by 5-fluorouridine; also: % is scaled to controls: 0 for no effect and ±100 for the full control effect; nearly all actives have a fitted effect of over 55% in size
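Luminescence from the luciferase reporter, measured 30 min after ONE-Glo reagent at room temperature, was the read-out. Beforehand, 2,000 cells per well were exposed for 16 hr at 37 °C to 5-fluorouridine together with compound or vehicle.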
Rab9 promoter act = qHTS Assay for Rab9 Promoter Activators. AID 485297, 2010. 320,000 tested, 2.8% active. Huh7 Rab9 promoter-luciferase reporter, luminescence, 24 h. Potency, µM (titrated, usually from 9.22 µM), for inactives: top-dose activation, negative = inhibition, actives largely listed as activators; also: % of control where 0% means no effect; nearly all actives have a fitted effect of over 60% in size
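Measured in stably transfected Huh7 cells bearing a Rab9 promoter–luciferase construct: 24 h compound treatment at 37 °C, followed by luminescence detection.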
ELG1 genotoxic = qHTS screen for small molecules that induce genotoxicity in human embryonic kidney (HEK293T) cells expressing luciferase-tagged ELG1; 330,000 tested, 1.3% active; HEK293T ELG1-luciferase reporter, luminescence, 16 h; Potency, µM (top dose mostly 46 µM), inactives show at the top dose activity change, positive = activation, most hits filed as activators; also: % of control where 0% means no effect; nearly all actives have a fitted effect of over 60% in size
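Reporter readout depends on ELG1 protein level, which increases with genetic stress. After 16 hr compound exposure at 37 °C, luciferase activity was quantified using ONE-Glo.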
NPC1 prom act = qHTS Assay for NPC1 Promoter Activators; Potency, µM (series often up to 9.22 µM), inactives show top-dose activation, actives largely listed as activators; Huh7 NPC1 promoter luciferase reporter, 24 h; 320,000 tested, 2.4% active; also: % of control where 0% means no effect; nearly all actives have a fitted effect of over 60% in size
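In 1536-well qHTS, Huh7 cells harboring an NPC1 promoter–luciferase construct received compound for 24 h; activation was quantified by luminescence following luciferase reagent addition.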
FLuc counter = qHTS profiling assay for firefly luciferase inhibitor/activator using purifed enzyme and Km concentrations of substrates (counterscreen for miR-21 project) | Potency, µM (doses to about 57.5 µM), without a hit: at the highest dose activity change, negative = inhibition, usual class: inhibitors | purified FLuc, Km substrates, luminescence inhibition | Luciferin 4-monooxygenase (Photinus pyralis), P08659 | 360,000 tested, 6.9% active;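 also: plate controls were vehicle for no effect and reference inhibitor for full effect; nearly all actives have a fitted effect of over 55% in size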
Target sequence (P08659 whole entry, looked up): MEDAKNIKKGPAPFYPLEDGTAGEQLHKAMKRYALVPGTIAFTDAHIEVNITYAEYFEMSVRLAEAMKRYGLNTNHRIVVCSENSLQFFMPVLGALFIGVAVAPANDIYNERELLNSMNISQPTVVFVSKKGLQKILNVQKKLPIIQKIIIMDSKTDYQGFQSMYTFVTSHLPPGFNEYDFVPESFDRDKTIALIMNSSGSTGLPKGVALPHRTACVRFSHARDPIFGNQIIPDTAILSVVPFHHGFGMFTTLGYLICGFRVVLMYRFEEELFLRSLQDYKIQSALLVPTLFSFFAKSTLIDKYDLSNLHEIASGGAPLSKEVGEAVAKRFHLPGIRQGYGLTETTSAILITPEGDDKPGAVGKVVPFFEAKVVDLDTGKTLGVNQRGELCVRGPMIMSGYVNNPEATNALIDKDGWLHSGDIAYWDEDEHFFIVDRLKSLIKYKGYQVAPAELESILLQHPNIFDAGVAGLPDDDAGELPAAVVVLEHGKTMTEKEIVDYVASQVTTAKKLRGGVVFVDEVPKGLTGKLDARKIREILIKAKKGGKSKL
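Purified P. pyralis luciferase (10nM final) with 10uM D-luciferin and 10uM ATP (Km levels) in 50mM Tris acetate pH 7.5, 10mM Mg acetate, 0.01% Tween-20, 0.05% BSA; qHTS 6-point titration, ~60 µM downward; luminescence read.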
SMN2 splice enh = qHTS Assay for Enhancers of SMN2 Splice Variant Expression. AID 1458, 2008. 210,000 tested, 2.8% active. Potency, µM (series often up to 46.1 µM), for the others: at the highest dose activity change, positive = activation, hits mostly activators. HEK293 SMN2-luciferase splicing reporter, luminescence, 30-36 h; also: % of control where 0% means no effect; nearly all actives have a fitted effect of over 55% in size
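qHTS luciferase splicing reporter: luminescence rises when SMN2 exon 7 is included in transfected HEK293 cells. Compound exposure lasted 30-36 h at 37C, with 4.5 mM final sodium butyrate as control, followed by a ONE-Glo read.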
* marks the source's active call; other numbers are inactive results; ? = inconclusive; / = no result given; [ ] = dose if it differs, or a comment. Calls follow the shape of the dose curve; as a rule, active = well fitted curve in the direction sought with a large enough effect; inconclusive = small, poorly fitted or top-dose-only effect, or another doubt; inactive = no such curve, though single readings can be large; an effect the other way counts as inactive or inconclusive. Potency is read from the fitted curve at half-maximal effect.

SMILES	ELG1 repair inh	Rab9 promoter act	ELG1 genotoxic	NPC1 prom act	FLuc counter	SMN2 splice enh
CCCS(=O)(=O)c1nc(S(=O)(=O)c2ccc(C)cc2)c(N2CCC(C(N)=O)CC2)s1	2%	0%	-1%	2%	1%	/
O=C(NCCN1C(=O)S/C(=C\c2ccc(Cl)cc2)C1=O)c1ccc(F)c(S(=O)(=O)N2CCOCC2)c1	?	?	?	?	-14%	6%
N/C(=N\OC(=O)Cc1cccs1)c1ccc(Cl)cc1	?	24%	?	20%	13µM*	/
Cc1cc(C)nc(N/N=C/c2ccccc2)n1	0%	?	3%	-1%	-19%	20%
O=C(/C=C/c1c(F)cccc1Cl)c1ccc(F)cc1	?	13%	2%	1%	6.7µM*	-72%
O=C(N/N=C/c1ccccc1C(=O)O)c1ccccc1Br	0%	17%	0%	0%	?	10%
c1ccc(N2CCN(CC3CCCCC3)CC2)cc1	-4%	4%	-3%	-4%	3%	/
COc1cc(-c2nc3ccc(N4CCN(C)CC4)cc3[nH]2)cc(OC)c1OC	?	-5%	7.3µM*	0%	13µM*	16µM*
Cc1cc(N/N=C/c2ccccc2O)nc(-c2ccccc2O)n1	?	-3%	-1%	-1%	8.5µM*	-17%
Cn1c(/C(C#N)=C/c2ccncc2)nc2ccccc21	0%	-5%	0%	-5%	-12%	-6%
O=C(Cn1nnc(-c2ccccc2F)n1)N1CCCCC1	?	2.5µM*	?	3.2µM*	?	/
CCC(CC)=N/N=C/c1c(O)n(CC)c2cc(C3=NNC(=O)CC3)ccc12	21µM*	8%	0%	0%	?	2%
Cc1ccc2oc(-c3cc(NC(=O)Cc4ccccc4)ccc3Cl)nc2c1	/	/	/	/	-15%	6%
CCc1ccc(-c2nc(CS(=O)CC(=O)O)c(C)o2)cc1 (stereo not drawn)	?	?	?	24%	21µM*	/
Cc1ccc(NC(=O)CSc2nnc3ccc(-c4ccncc4)nn23)cc1	5.8µM*	19%	-15%	3%	-7%	/
COc1ccccc1S(=O)(=O)Cc1ccc(C(=O)N2CCN(c3ccccc3)CC2)o1	21µM*	-2%	-7%	1%	-4%	-30%
Cc1ccc(N2CCN(S(=O)(=O)c3ccc4oc(=O)c5ncn(C)c5c4c3)CC2)c(C)c1	/	/	/	/	1%	/
O=C(c1cc2cc([N+](=O)[O-])ccc2oc1=O)n1cccn1	-13%	4µM*	-2%	-4%	-3%	0%
O=C(Cn1cc(SCc2c(F)cccc2Cl)c2ccccc21)N1CCCC1	/	/	/	/	17µM*	/
Cc1ccc(-c2csc(Cc3nc(-c4ccc5c(c4)CCC(=O)N5)cs3)n2)cc1	-21%	1%	-24%	-5%	?	/
Cc1cc(NC(=O)c2cc(-c3ccc(OC(C)C)cc3)nc3ccccc23)no1	-26%	19%	6%	19%	3µM*	/
COc1ccc(-n2sc3ccc(F)cc3c2=O)cc1	?	3.5µM*	5%	?	?	/
CCC1CCCCN1C(=S)NC(=O)c1cc(Br)ccc1Cl (stereo not drawn)	-14%	-5%	-6%	-1%	0%	/
Cc1cc(C)nc(N2CCC(C(=O)NNC(=O)Cc3ccccc3)CC2)n1	10%	-1%	0%	0%	0%	/
Cc1cc(Nc2ccccc2)n(-c2ccc(C(=O)O)cc2)n1	9%	-2%	2%	-4%	-14%	-1%
SMILES	ELG1 repair inh	Rab9 promoter act	ELG1 genotoxic	NPC1 prom act	FLuc counter	SMN2 splice enh
NC(=O)C1CCN(c2nc(-c3ccccc3[N+](=O)[O-])cs2)CC1	/	/	/	/	-1%	/
Nc1nc2ccc(C(=O)N3CCCCC3)cc2s1	-2%	0%	8%	1%	-11%	/
CCOC(=O)c1sc(-n2[nH]c(C)cc2=O)nc1C	2%	2%	2%	11%	15µM*	-3%
Cc1ccc([N+](=O)[O-])cc1N=Cc1ccc(Br)s1	?	-1%	9%	?	13µM*	?
CN(C)C/C=C/C(O)(c1ccccc1)c1ccccc1	?	-5%	-2%	-1%	0%	/
Cc1ccc(-c2nsc(NC(=O)c3oc4cc(C)c(Cl)cc4c3C)n2)cc1	/	/	/	/	4%	1%
CCc1ccc(NC(=O)C(CC)n2c(=O)c(-c3ccccc3NC(C)=O)nc3ccccc32)cc1 (stereo not drawn)	/	/	/	/	-6%	/
CCOC(=O)CSc1nc(C)c(C(C)=O)cc1C(N)=O	12%	2%	1%	-2%	1%	-1%
Cc1ccc(/C=N/NC(=O)c2ccccc2OCc2ccc(F)cc2)o1	18µM*	-4%	2%	0%	?	-24%
COc1ccc(CNC(=O)Cn2ncn3cccc3c2=O)cc1	?	1.6µM*	?	?	21µM*	11µM*
COc1ccc(NC(=O)C(c2ccc(Cl)cc2)C(C)C)cn1 (stereo not drawn)	8%	11%	-2%	-3%	2%	/
CC(=O)c1cc2c(cc1NC(=O)Cc1ccsc1)OCO2	26%	-3%	0%	-2%	-12%	/
CC(=O)c1c(C)n(-c2ccccc2)c2ccc(OCC(N)=O)cc12	-10%	-10%	9%	-4%	5%	/
Cc1ccccc1C(=O)O/N=C(\N)c1ccc([N+](=O)[O-])cc1	?	?	?	?	19µM*	/
COc1ccccc1CCc1nnc(CCC(=O)N(C)Cc2ccncc2C)o1	-1%	2%	-1%	-1%	2%	/
C/C(=N/NC(=O)c1ccc(Br)s1)c1cccnc1	?	?	11%	28%	15µM*	/
CSc1cccc(NC(=O)Nc2ccc(Cl)cc2)c1	?	27%	2%	16%	?	-15%
Cc1c(C)c2ccc(OCc3ccc(C(=O)O)o3)c(C)c2oc1=O	?	-4%	?	-5%	11µM*	68%
COc1ccccc1N1CCN(C(=O)c2ccc3c(=O)n(Cc4ccc5c(c4)OCO5)c(=O)[nH]c3c2)CC1	?	-4%	-6%	-3%	-1%	/
O=C(Nc1cc(-c2ccccc2)cs1)c1ccco1	?	3.5µM*	16µM*	?	7.6µM*	/
O=C(COc1nncc2ccccc12)Nc1ccc(F)c(F)c1	-14%	5%	-1%	-1%	-3%	5%
